{"source": "PubChem BioAssay (Tox21)", "note": "Results filed as inconclusive are left out. Active and inactive are the calls of the source. Calls follow the shape of the dose curve; as a rule, active = well fitted activation curve with a large enough effect in the signal ratio in the repeat runs, with a control signal flat (not every such curve was filed as active); inconclusive = weak or mixed curves; inactive = flat fitted curve, though single readings scatter; the % refers to the signal ratio."}
{"assay": "qHTS assay for small molecule activators of the heat shock response signaling pathway (AID 743210)", "details": "HeLa HSE-bla reporter, beta-lactamase ratio, 5 h; series mostly up to 62.6 µM", "text": "U.S. Tox21 Program National Center for Advancing Translational Sciences [NCATS] NIH Chemical Genomics Center [NCGC] U.S. Environmental Protection Agency [EPA] National Institutes of Environmental Health Sciences [NIEHS] National Toxicology Program [NTP] U.S. Food and Drug Administration [FDA] Tox21 Assay Overview: Various chemicals, environmental and physiological stress conditions may lead to the activation of heat shock response/ unfolded protein response (HSR/UPR). There are three heat shock transcription factors (HSFs) (HSF-1, -2, and -4) mediating transcriptional regulation of the human HSR. To identify the compounds that activate HSR signaling, HSE-bla HeLa cell line (Invitrogen, Carlsbad, CA, USA) containing a beta-lactamase reporter gene under the control of the heat shock response elements was used to screen the Tox21 10K compound library.\nTox21 Assay Protocol Summary: The CellSensor HSE-bla HeLa cells (Invitrogen, Carlsbad, CA, USA) were dispensed at 1500 cells/6uL/well into 1536-well black wall/clear bottom plates using a Multidrop combi (Thermo Fisher Scientific, Waltham, MA) dispenser. After the assay plates were incubated at 37 C and 5% CO2 overnight, 23 nL of compounds dissolved in DMSO, positive controls or DMSO only was transferred to the assay plate by a Pintool station (Kalypsys, San Diego, CA). The plates were incubated at 37 C for 5 h. After 1 uL of LiveBLAzerTM B/G FRET substrate was added using a Flying Reagent Dispenser (Beckman Coulter, Indianapolis, IN, USA), the plates were incubated at room temperature for 2.5 h, and fluorescence intensity was measured by an Envision plate reader (PerkinElmer, Shelton, CT)."}
{"smiles": "OCCSCSCCO", "outcome": "inactive"}
{"smiles": "ClCCOCOCCCl", "outcome": "inactive"}
{"smiles": "COc1ncc(F)c2nc(S(=O)(=O)Nc3c(F)cccc3F)nn12", "outcome": "inactive"}
{"smiles": "O=C1c2ccccc2C(=O)c2ccccc21", "outcome": "inactive"}
{"smiles": "CCOP(=S)(OCC)SCSc1ccc(Cl)cc1", "outcome": "inactive"}
{"smiles": "Cc1coc2c1CCC(C)C2", "note": "(stereo not given)", "outcome": "inactive"}
{"smiles": "CC(CCc1ccccc1)NC(C)C(O)c1ccc(O)cc1", "note": "(stereo not given)", "outcome": "inactive"}
{"smiles": "O=C1CN=C(c2ccccc2)c2cc([N+](=O)[O-])ccc2N1", "outcome": "inactive"}
{"smiles": "O=C(O)C(Br)CBr", "note": "(stereo not given)", "outcome": "inactive"}
{"smiles": "CC(C1CC1)C(O)(Cn1cncn1)c1ccc(Cl)cc1", "note": "(stereo not given)", "outcome": "inactive"}
{"smiles": "CC1CN1P(=O)(N1CC1C)N1CC1C", "note": "(stereo not given)", "outcome": "inactive"}
{"smiles": "OC(c1ccc(F)cc1)(c1cncnc1)c1ccccc1Cl", "note": "(stereo not given)", "outcome": "inactive"}
{"smiles": "CCS(=O)(=O)C(C)(C)S(=O)(=O)CC", "outcome": "inactive"}
{"smiles": "Nc1c(Br)cc([N+](=O)[O-])cc1[N+](=O)[O-]", "outcome": "inactive"}
{"smiles": "O=NN1CCN(N=O)CC1", "outcome": "inactive"}
{"smiles": "Nc1ccccc1Cl", "outcome": "inactive"}
{"smiles": "O=[N+]([O-])c1ccc(CBr)cc1", "outcome": "inactive"}
{"smiles": "ClC(Br)Br", "outcome": "inactive"}
{"smiles": "CSc1nc(N=[N+]=[N-])nc(NC(C)C)n1", "outcome": "inactive"}
{"smiles": "CCCCc1c(C)nc(NCC)[nH]c1=O", "outcome": "inactive"}
{"smiles": "CC(C)(C)C(=O)C(Oc1ccc(Cl)cc1)n1cncn1", "note": "(stereo not given)", "outcome": "inactive"}
{"smiles": "Fc1cc(Br)ccc1CBr", "outcome": "inactive"}
{"smiles": "CCCCOC(=O)c1ccccc1N", "outcome": "inactive"}
{"smiles": "CC(=O)CC(c1ccc(Cl)cc1)c1c(O)c2ccccc2oc1=O", "note": "(stereo not given)", "outcome": "inactive"}
{"smiles": "COc1cc(OC)nc(NC(=O)NS(=O)(=O)c2ncccc2OCC(F)(F)F)n1", "outcome": "inactive"}
{"smiles": "C#CCN1C(=O)COc2cc(F)c(N3C(=O)C4=C(CCCC4)C3=O)cc21", "outcome": "inactive"}
{"smiles": "COC(=O)c1c(C(F)F)nc(C(F)(F)F)c(C2=NCCS2)c1CC(C)C", "outcome": "inactive"}
{"smiles": "CCC#N", "outcome": "inactive"}
{"smiles": "CN1C[C@@H](NS(=O)(=O)N(C)C)C[C@@H]2c3cccc4c3c(cn4C)C[C@H]21", "outcome": "inactive"}
{"smiles": "CC(C=O)Cc1ccc2c(c1)OCO2", "note": "(stereo not given)", "outcome": "inactive"}
{"smiles": "CCOC(=O)C1(c2ccccc2)CCN(CCc2ccc(N)cc2)CC1", "outcome": "inactive"}
{"smiles": "N#CCCC#N", "outcome": "inactive"}
{"smiles": "CC1COC2(c3ccccc3Cl)c3cc(Cl)ccc3NC(=O)CN12", "note": "(stereo not given)", "outcome": "inactive"}
{"smiles": "O=C(NCO)NCO", "outcome": "inactive"}
{"smiles": "O=C(CCN1CC1)OCC(CO)(COC(=O)CCN1CC1)COC(=O)CCN1CC1", "outcome": "inactive"}
{"smiles": "COc1cc(C[C@@H](C)N)c(OC)cc1C", "outcome": "inactive"}
{"smiles": "C[C@]12CC[C@H]3[C@@H](CCC4=CC(=O)CC[C@@]43C)[C@@H]1CC[C@@H]2C(=O)O", "outcome": "inactive"}
{"smiles": "COC(=O)C(C)Oc1ccc(Oc2ccc(Cl)cc2Cl)cc1", "note": "(stereo not given)", "outcome": "inactive"}
{"smiles": "CCCCN(CCCCO)N=O", "outcome": "inactive"}
{"smiles": "CC(C)NCC(O)c1ccc(N)c(C#N)c1", "note": "(stereo not given)", "outcome": "inactive"}
